Laboratory results published in the supplement of paper PMC7411054.
Where a name gives a salt, the structure may show the parent alone.

The compounds below were run on HepG2-TP53BP1-CLTA (assay: phenotypically active (imaging signature differs from DMSO and reproducible) at any of 0.3-9 uM (binary (1 = active, 0 = inactive)); higher = active). Settings: treatment time: 24 h.
How it was run: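 Phenotypic activity depended on meeting both a deviation and a reproducibility criterion. The fifteen gene-edited A549, HepG2 and WPMY1 reporter lines were treated at 0.3, 1, 3 or 9 µM for 24 h, four wells each, then imaged live with features normalised to solvent control wells. Deviation required ≥3 of 4 wells past the 95th percentile of control Euclidean distances, and reproducibility a median replicate Pearson correlation above the 95th percentile of non-replicates.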

Phenotypically active, active:
Nc1nc(Cl)nc2c1ncn2[C@@H]1O[C@H](CO)[C@@H](O)[C@@H]1F [clofarabine] 1
Cc1nc(Nc2ncc(C(=O)Nc3c(C)cccc3Cl)s2)cc(N2CCN(CCO)CC2)n1 [dasatinib] 1
O=C(NCc1cccc(O)c1)Nc1nc(-c2ccncc2)cs1 [RKI 1447 dihydrochloride] 1
CC(C)n1nc(-c2cc3cc(O)ccc3[nH]2)c2c(N)ncnc21 1
COc1ccc(-c2ccc3ncc4c(c3c2)n(-c2ccc(N3CCNCC3)c(C(F)(F)F)c2)c(=O)n4C)cn1 1
CC(C)(C)c1cnc(CSc2cnc(NC(=O)C3CCNCC3)s2)o1 1
O=C(O)c1ccc(Nc2ncc3c(n2)-c2ccc(Cl)cc2C(c2c(F)cccc2F)=NC3)cc1 1
COc1ccc(S(=O)(=O)N(C(C)=O)c2ccccc2/C=C/c2cc[n+]([O-])cc2)cc1 1
CC(C)(C)Nc1nc(Nc2ccc(C(N)=O)cc2)cc(N)c1C#N 1
Nc1cccc(-c2cc3c(Oc4cccc(O)c4)ncnc3[nH]2)c1 1
c1ccc2c(c1)Cc1c(Nc3ccc4c(c3)OCCO4)n[nH]c1-2 1
Cc1c(NC(=O)OC[C@@H]2COCCN2)cn2ncnc(Nc3ccc4c(cnn4Cc4cccc(F)c4)c3)c12 1
CCC(=O)N1CCN(c2ccc(-n3c(=O)ccc4cnc5ccc(-c6cnc7ccccc7c6)cc5c43)cc2C(F)(F)F)CC1 [Torin 1] 1
COc1c(Nc2cc(C)[nH]n2)nc(Sc2ccc(S(=O)(=O)Cc3cccc([N+](=O)[O-])c3F)cc2F)nc1N1CCOCC1 [Centrinone] 1
COc1cc2c(NC3CCN(C(C)C)CC3)nc(N3CCC(F)(F)CC3)nc2cc1OCCCN1CCCC1 1
CC(=O)c1c(C)c2cnc(Nc3ccc(N4CCNCC4)cn3)nc2n(C2CCCC2)c1=O 1
CN1c2ccccc2C(=O)N2CCc3c([nH]c4ccccc34)[C@H]21 [Evodiamine] 1
CO[C@H]1C=CC=C(C)C(=O)NC2=CC(=O)C(NCCN(C)C)=C(C[C@@H](C)C[C@H](OC)[C@H](O)[C@@H](C)C=C(C)[C@@H]1OC(N)=O)C2=O [17-DMAG hydrochloride] 1
Cc1noc(C)c1-c1cc(O)cc(C(O)c2ccccc2)c1 (centres undefined) 1
O=C(Nc1ccc(-c2ccnc(Nc3ccc(N4CCOCC4)cc3)n2)cc1)[C@@H]1CCCN1 1
NC1(C(=O)N[C@@H](CCO)c2ccc(Cl)cc2)CCN(c2ncnc3[nH]ccc23)CC1 1
NC(=O)Nc1cc(-c2cccc(F)c2)sc1C(=O)N[C@H]1CCCNC1 [AZD 7762 hydrochloride] 1
COc1cc2nc(-c3cc(F)ccc3O)nc(N[C@@H]3CNC[C@H]3C(C)(C)O)c2cc1OC 1
Cc1c[nH]c2nccc(Oc3c(F)cc(Nc4cc(Cl)nc(N)n4)cc3F)c12 1
C[C@H]1[C@H]2CC[C@H]3[C@@H]4CC=C5C[C@@H](N(C)C)CC[C@]5(C)[C@H]4CC[C@]23CN1C [Conessine] 1
CON(C)C(=O)N1N=C(c2cc(F)ccc2F)S[C@@]1(CCCN)c1ccccc1 [ARRY 520 trifluoroacetate] 1
CC[C@H](CO)Nc1nc(NCc2ccc(-c3ccccn3)cc2)c2ncn(C(C)C)c2n1 1
Oc1cccc(-c2nc(N3CCOCC3)c3oc4ncccc4c3n2)c1 [PI 103 hydrochloride] 1
COc1cc(/C=C/c2ccc(OC)cc2OC)cc(OC)c1 1
COc1cc2c(cc1-c1c(C)noc1C)ncc1[nH]c(=O)n([C@H](C)c3ccccn3)c12 [I-BET 151 dihydrochloride] 1
COc1cccc(-c2cc(F)ccc2[C@H]2Cc3nc(N)nc(C)c3C(=O)N2)n1 1
COc1cc(C(=O)NC2CCN(C)CC2)c(F)cc1Nc1ncc2c(n1)N(C1CCCC1)CC(F)(F)C(=O)N2C [TAK 960 hydrochloride] 1
CC[C@]1(O)C[C@@H]2CN(CCc3c([nH]c4ccccc34)[C@@](C(=O)OC)(c3cc4c(cc3OC)N(C=O)[C@H]3[C@@](O)(C(=O)OC)[C@H](OC(C)=O)[C@]5(CC)C=CCN6CC[C@]43[C@@H]65)C2)C1 [vincristine] 1
OC[C@H]1O[C@@H](n2cnc3c(NCc4ccco4)ncnc32)[C@H](O)[C@@H]1O [Kinetin riboside] 1
N#Cc1c(C2CCNCC2)cc(-c2c(O)cccc2OCC2CC2)nc1N 1
C=CC(=O)Nc1cccc(Nc2nc(Nc3ccc(OCCOC)cc3)ncc2F)c1 1
COc1cc(N2CCC(N3CCN(C)CC3)CC2)ccc1Nc1ncnc(Nc2ccccc2S(=O)(=O)C(C)C)n1 1
Fc1ccccc1CNCc1ccc(-c2ccnc3[nH]ccc23)cc1 [OXA 06 dihydrochloride] 1
C[C@H]1COCCN1c1cc(C2(S(=O)(=O)C3CC3)CC2)nc(-c2ccc(NC(=S)NCCO)cc2)n1 1
